Eight compounds from ChEMBL document CHEMBL2218924, “A broad activity screen in support of a chemogenomic map for kinase signalling research and drug discovery” (Biochem J, 2013) can be followed below.

Each structure is given as a SMILES string.

Assay [1] deals with T1, cGMP-dependent protein kinase 1 (Homo sapiens) (UniProt Q13976).
T1 sequence (whole entry): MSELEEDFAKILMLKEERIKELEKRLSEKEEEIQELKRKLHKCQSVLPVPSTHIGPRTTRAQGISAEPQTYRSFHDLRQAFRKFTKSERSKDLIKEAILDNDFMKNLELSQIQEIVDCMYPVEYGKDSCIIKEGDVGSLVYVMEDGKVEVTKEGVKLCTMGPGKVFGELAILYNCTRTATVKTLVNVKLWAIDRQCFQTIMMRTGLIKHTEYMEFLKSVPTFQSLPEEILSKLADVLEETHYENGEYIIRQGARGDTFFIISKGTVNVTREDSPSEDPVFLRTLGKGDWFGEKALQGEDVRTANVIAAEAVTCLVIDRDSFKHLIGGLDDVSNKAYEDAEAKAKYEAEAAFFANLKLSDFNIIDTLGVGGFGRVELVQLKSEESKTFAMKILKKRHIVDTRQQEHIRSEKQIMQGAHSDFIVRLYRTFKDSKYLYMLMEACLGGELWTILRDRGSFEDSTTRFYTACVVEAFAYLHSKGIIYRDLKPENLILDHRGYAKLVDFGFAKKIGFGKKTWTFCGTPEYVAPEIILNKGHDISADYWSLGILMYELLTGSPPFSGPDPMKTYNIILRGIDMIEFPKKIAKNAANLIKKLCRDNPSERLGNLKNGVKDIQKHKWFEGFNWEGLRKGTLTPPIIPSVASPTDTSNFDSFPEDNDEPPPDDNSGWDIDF
The conditions noted are these: at 1 µM.

For assay [2], the target named is T1, cGMP-dependent protein kinase 1 (Homo sapiens). The conditions noted are these: at 10 µM.
The target is the same in assay [3]. The conditions noted are these: at 1 µM. This is another data set of the same source.
For assay [4] the target is unchanged. The conditions noted are these: at 10 µM. This is another data set of the same source.
For assay [5], the target named is T2, MAP kinase-activated protein kinase 5 (Homo sapiens) (UniProt Q8IW41).
T2 sequence (whole entry): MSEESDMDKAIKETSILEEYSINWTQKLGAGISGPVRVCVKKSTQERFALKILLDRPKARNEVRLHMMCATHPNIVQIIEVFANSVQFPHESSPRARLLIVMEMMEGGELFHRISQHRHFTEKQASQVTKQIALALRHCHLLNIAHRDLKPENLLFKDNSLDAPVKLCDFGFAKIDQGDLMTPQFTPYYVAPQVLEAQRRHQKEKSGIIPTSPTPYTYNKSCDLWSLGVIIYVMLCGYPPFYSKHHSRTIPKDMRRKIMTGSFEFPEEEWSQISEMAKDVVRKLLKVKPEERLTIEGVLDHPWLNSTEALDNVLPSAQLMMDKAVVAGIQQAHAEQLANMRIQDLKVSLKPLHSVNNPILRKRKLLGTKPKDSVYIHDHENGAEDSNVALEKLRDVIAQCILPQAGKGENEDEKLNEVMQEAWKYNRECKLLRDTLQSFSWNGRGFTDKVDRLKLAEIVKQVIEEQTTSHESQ
The note with it: at 1 µM.

Assay [6] addresses T2, MAP kinase-activated protein kinase 5 (Homo sapiens). The conditions noted are these: at 10 µM.
The target in assay [7] is Serine/threonine-protein kinase N2 (Homo sapiens) (UniProt Q16513). The conditions noted are these: at 1 µM.
Serine/threonine-protein kinase N2 (Homo sapiens), sequence (Q16513 whole entry, looked up): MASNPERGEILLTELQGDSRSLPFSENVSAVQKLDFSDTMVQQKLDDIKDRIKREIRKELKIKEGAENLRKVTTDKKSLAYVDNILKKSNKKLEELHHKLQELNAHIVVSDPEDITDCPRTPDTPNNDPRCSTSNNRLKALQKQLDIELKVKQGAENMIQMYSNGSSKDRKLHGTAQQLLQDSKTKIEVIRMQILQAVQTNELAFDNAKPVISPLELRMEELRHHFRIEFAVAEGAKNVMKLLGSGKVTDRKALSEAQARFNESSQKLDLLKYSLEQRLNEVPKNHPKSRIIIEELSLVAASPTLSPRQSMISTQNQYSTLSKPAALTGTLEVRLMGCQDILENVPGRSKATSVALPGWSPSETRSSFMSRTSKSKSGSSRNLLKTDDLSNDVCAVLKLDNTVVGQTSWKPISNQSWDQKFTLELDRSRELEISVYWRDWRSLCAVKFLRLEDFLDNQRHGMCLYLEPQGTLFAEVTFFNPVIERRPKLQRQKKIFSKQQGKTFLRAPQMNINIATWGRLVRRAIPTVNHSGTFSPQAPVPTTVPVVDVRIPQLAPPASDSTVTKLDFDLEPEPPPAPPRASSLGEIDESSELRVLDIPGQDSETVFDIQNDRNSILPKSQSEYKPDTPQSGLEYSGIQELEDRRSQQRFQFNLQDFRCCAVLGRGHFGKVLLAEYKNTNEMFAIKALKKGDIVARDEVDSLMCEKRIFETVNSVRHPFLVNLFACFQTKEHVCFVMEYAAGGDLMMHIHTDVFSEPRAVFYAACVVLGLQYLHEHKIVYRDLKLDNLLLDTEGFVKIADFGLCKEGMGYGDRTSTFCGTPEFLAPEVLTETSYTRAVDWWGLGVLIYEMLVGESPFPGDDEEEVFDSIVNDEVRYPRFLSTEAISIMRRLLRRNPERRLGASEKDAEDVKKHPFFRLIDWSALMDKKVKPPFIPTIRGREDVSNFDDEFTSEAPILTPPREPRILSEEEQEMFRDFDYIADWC
Assay [8] has the same target. The note with it: at 10 µM.
For assay [9], the target named is Tyrosine-protein kinase FRK (Homo sapiens) (UniProt P42685). The note with it: at 1 µM.
Tyrosine-protein kinase FRK (Homo sapiens), sequence (P42685 whole entry): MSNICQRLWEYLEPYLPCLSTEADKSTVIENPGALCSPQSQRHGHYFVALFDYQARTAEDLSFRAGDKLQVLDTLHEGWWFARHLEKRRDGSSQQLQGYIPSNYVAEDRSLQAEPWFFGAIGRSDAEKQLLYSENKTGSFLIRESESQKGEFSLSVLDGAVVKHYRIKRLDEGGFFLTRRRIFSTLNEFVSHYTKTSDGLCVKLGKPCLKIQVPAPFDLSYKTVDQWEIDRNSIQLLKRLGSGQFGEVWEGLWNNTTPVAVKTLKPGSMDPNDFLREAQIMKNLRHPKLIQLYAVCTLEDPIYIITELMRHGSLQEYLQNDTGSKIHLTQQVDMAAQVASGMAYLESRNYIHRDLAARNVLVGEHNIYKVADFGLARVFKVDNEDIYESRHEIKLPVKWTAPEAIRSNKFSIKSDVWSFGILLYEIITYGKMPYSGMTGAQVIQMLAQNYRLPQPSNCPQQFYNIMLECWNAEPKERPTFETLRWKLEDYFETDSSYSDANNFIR
Assay [10] shares this target. The note with it: at 10 µM.
For assay [11], the target named is T3, Phosphorylase b kinase gamma catalytic chain, liver/testis isoform (Homo sapiens) (UniProt P15735).
T3 sequence (whole entry): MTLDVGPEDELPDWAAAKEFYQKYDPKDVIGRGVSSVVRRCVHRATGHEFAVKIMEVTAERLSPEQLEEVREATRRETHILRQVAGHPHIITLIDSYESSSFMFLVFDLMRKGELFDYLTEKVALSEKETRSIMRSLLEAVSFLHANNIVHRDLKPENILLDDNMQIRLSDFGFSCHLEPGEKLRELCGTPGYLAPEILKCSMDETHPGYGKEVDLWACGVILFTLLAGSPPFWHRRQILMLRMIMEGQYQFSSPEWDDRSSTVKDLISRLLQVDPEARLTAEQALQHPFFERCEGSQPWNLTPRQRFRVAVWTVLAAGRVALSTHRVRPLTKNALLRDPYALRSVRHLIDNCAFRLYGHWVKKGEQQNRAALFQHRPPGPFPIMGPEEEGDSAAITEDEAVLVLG
The conditions noted are these: at 1 µM.

Assay [12] has as its target T3, Phosphorylase b kinase gamma catalytic chain, liver/testis isoform (Homo sapiens). The conditions noted are these: at 10 µM.
For assay [13], the target named is Serine/threonine-protein kinase pim-1 (Homo sapiens) (UniProt P11309). The note with it: at 1 µM.
Serine/threonine-protein kinase pim-1 (Homo sapiens), sequence (P11309 whole entry, looked up): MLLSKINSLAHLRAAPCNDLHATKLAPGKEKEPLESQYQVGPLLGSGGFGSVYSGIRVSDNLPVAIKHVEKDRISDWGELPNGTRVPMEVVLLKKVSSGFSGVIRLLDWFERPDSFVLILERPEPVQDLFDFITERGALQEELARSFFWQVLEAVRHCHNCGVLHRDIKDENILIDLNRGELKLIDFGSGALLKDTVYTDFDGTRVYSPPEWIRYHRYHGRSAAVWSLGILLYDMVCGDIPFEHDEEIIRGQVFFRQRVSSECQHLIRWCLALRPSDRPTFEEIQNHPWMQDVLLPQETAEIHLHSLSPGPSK
Assay [14] shares this target. The note with it: at 10 µM.
In assay [15] the target is Serine/threonine-protein kinase pim-2 (Homo sapiens) (UniProt Q9P1W9). The conditions noted are these: at 1 µM.
Serine/threonine-protein kinase pim-2 (Homo sapiens), sequence (Q9P1W9 whole entry, looked up): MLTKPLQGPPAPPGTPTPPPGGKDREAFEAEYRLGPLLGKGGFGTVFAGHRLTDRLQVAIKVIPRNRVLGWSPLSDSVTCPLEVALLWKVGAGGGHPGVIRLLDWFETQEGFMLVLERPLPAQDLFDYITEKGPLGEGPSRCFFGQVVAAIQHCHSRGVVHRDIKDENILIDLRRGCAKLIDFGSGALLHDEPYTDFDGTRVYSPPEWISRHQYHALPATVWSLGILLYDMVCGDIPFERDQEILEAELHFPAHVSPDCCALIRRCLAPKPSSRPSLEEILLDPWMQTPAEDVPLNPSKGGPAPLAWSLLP
Assay [16] has the same target. The note with it: at 10 µM.
Assay [17] addresses Serine/threonine-protein kinase pim-3 (Homo sapiens) (UniProt Q86V86). The conditions noted are these: at 1 µM.
Assay [18] shares this target. The note with it: at 10 µM.
The target in assay [19] is Serine/threonine-protein kinase PLK1 (Homo sapiens) (UniProt P53350). The note with it: at 1 µM.
Serine/threonine-protein kinase PLK1 (Homo sapiens), sequence (P53350 whole entry): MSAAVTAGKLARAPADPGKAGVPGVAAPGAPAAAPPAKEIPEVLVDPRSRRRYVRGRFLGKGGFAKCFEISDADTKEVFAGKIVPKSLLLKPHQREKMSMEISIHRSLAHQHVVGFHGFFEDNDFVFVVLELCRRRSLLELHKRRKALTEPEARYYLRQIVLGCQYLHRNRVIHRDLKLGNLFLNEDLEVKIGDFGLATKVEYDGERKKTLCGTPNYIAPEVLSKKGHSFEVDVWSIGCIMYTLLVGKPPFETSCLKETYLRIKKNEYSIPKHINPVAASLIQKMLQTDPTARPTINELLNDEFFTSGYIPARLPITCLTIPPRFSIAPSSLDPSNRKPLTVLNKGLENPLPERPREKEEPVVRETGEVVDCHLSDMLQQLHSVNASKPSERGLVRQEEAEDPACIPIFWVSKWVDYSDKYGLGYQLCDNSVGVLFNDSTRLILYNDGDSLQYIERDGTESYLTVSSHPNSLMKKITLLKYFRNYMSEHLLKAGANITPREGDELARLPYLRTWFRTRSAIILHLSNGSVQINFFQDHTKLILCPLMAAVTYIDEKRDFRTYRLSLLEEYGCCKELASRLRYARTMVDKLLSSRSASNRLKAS
For assay [20] the target is unchanged. The note with it: at 10 µM.

For the compound `O=C1NC(=O)c2cc(Nc3ccc(F)cc3)c(Nc3ccc(F)cc3)cc21`, the residual activity was 98% in [1]; 97% in assay [2]; 92% in assay [3]; 73% in assay [4]; 74% in [5]; 39% in assay [6]. Also, the residual activity stood at 90% in [7]; 84% in [8]; 83% in assay [9]; 41% in [10]; 93% in assay [11]; 86% in [12]. In addition, the residual activity in [13] was determined as 49%; in [14], 11%; in assay [15], 91%; in assay [16], 31%; in assay [17] it was 94%; in assay [18], 93%. In addition, the residual activity in assay [19] was determined as 95%; in assay [20], 69%.

Regarding `O=C1c2ccccc2-[n+]2ccc3c([nH]c4ccccc43)c21`, the residual activity was found to be 94% in [1]; 116% in assay [2]; 83% in assay [3]; 75% in assay [4]; 119% in [5]; 124% in assay [6]. The residual activity came out at 86% in assay [7]; 92% in assay [8]; 95% in [9]; 92% in assay [10]; 108% in assay [11]; 99% in assay [12]. Moreover, the residual activity in [13] came out at 110%; in assay [14], 91%; in assay [15], 144%; in assay [16], 130%; in assay [17], 81%; in assay [18], 74%. The residual activity in assay [19] is 75%; in [20], 74%.

For `O=C(Nc1cccc(Nc2cc(Nc3cccc(C(F)(F)F)c3)ncn2)c1)C1CC1`, the residual activity in assay [1] was 117%; in assay [2], 100%; in assay [3], 81%; in assay [4], 88%; in [5] it was 110%; in assay [6], 24%. The residual activity in [7] was found to be 93%; in assay [8], 93%; in assay [9], 101%; in [10] it was 73%; in assay [11], 86%; in assay [12], 98%. Also, the residual activity in assay [13] worked out at 112%; in assay [15] it was 88%; in [16], 108%; in assay [17], 93%; in assay [18] it was 102%; in assay [19] it was 99%. Also, the residual activity in assay [20] turned out to be 91%.

`N#CC(C#N)=C(N)/C(C#N)=C/c1ccc(O)cc1`: the residual activity in [6] was 92%; in [8] it was 117%; in assay [10], 91%; in [16] it was 118%; in [18], 88%; in assay [19], 79%. In addition, in assay [20], the residual activity was determined as 36%.

In the case of `Cc1cccc(-c2[nH]c(C(C)(C)C)nc2-c2ccc3c(c2)OCO3)n1`, the residual activity worked out at 92% in assay [5]; 77% in assay [6]; 92% in assay [10]; 103% in assay [17]; 97% in assay [18]; 80% in assay [19]. The residual activity in assay [20] came to 75%.

For `Cc1cncc2cccc(S(=O)(=O)N3CCCN(C(=O)CN)C[C@H]3C)c12`, the residual activity amounted to 93% in [1]; 44% in [2]; 74% in assay [3]; 19% in assay [4]; 82% in [5]; 98% in [6]. Further, the residual activity in [7] turned out to be 22%; in assay [8], 7%; in [9], 87%; in [10], 70%; in assay [11], 82%; in assay [12], 49%. Besides, the residual activity in [13] amounted to 100%; in assay [14] it was 84%; in assay [17], 92%; in assay [18] it was 86%; in assay [19] it was 90%; in assay [20], 59%.

With `O=C1Nc2ccc(Br)cc2/C1=C\c1cc2c([nH]1)CCCC2`, the residual activity was determined as 100% in [1]; 99% in assay [2]; 105% in assay [3]; 97% in [4]; 82% in assay [5]; 99% in assay [6]. Further, the residual activity in assay [8] was found to be 112%; in [9] it was 102%; in [10], 103%; in assay [11] it was 77%; in [12] it was 78%; in assay [14], 105%. The residual activity in assay [15] is 129%; in [16] it was 106%; in assay [17], 105%; in assay [18] it was 112%; in [19] it was 82%; in assay [20] it was 80%.

Take `CC(=O)O/N=C1\C(=C2\C(=O)Nc3cc(Br)ccc32)Nc2ccccc21`: the residual activity in assay [1] was 101%; in assay [2] it was 112%; in [3] it was 102%; in [4], 76%; in [5] it was 105%; in assay [7], 98%. For the same compound, the residual activity amounted to 79% in [8]; 17% in [9]; 1% in [10]; 92% in assay [11]; 70% in assay [12]; 92% in assay [13]. The residual activity in [14] was 87%; in [15] it was 134%; in assay [16] it was 67%; in [17], 84%; in assay [18], 84%; in assay [19] it was 79%. Further, in assay [20], the residual activity is 76%.
